Values of other authors as cited in PubChem BioAssay AID977611.
The whole screen tested about 3,900 compounds, of which about 3,900 (100%) were called active. No cut-off is given here; in the data, nearly all actives have Kd up to about 4200 µM. The set was probably picked from earlier hits. The list shows a part of the results. Numbered stars: 1 amine (or outer) side, 2 acyl side, 3 side chain; on linkers, the order of the positions; unused ones are H or OH. Where a SMILES comes first, the peptide text is derived from it. Non-standard residues stand in square brackets, D forms with d. Square brackets hold non-standard residues; d marks the D form. Residues, ends and D or L forms follow the SMILES beside them. Peptide text beside a SMILES is read from it. [ ]: non-standard residue; d: D form. ξ: configuration not given here. Lys(Me3) = C[N+](C)(C)CCCC[C@H](N)C(=O)O; Orn(CH(NH2)2) = NC(N)NCCC[C@H](N)C(=O)O; X1 = CNC(NC)NCCC[C@H](N[*:1])C(=O)[*:2]; ΔPro = O=C(O)[C@@H]1C=CCN1; Nva = CCC[C@H](N)C(=O)O; ξE = NC(CCC(=O)O)C(=O)O; Abu = CC[C@H](N)C(=O)O

Experiment: PubChem AID 977611
Settings: PDB protein-ligand complexes, literature Kd

CC[C@H](NC(=O)[C@@H](NC(=O)[C@H](CC(C)C)NC(=O)[C@H](CC(=O)O)NC(=O)[C@H](CCC(N)=O)NC(=O)[C@H](CCC(=O)O)NC(=O)[C@@H](NC(=O)[C@@H]1CCCN1C(=O)[C@@H]1CCCN1C(=O)[C@@H](N)CC(C)C)[C@@H](C)O)[C@@H](C)O)C(=O)N[C@@H](CC(C)C)C(=O)N[C@@H](CC(C)C)C(=O)N[C@@H](C)C(=O)N[C@@H](CCC(=O)O)C(=O)O (H-LPPTEQDLT[Abu]LLAE-OH)
Kd (protein: nuclear coactivator 1 (NCoA-1) PAS-B domain, PDB entry 1oj5): 0.8 µM (active)

CNC(NC)NCCC[C@H](NC(=O)[C@H](C)N)C(=O)N[C@H](C(=O)N[C@@H](CCCC[N+](C)(C)C)C(=O)N[C@@H](CCC(N)=O)C(=O)N[C@H](C(=O)N[C@@H](C)C(=O)N[C@@H](C)C(=O)N[C@@H](C)C(N)=O)[C@@H](C)O)[C@@H](C)O (H-A[X1]T[Lys(Me3)]QTAAA-NH2)
Kd (protein: RAG2-PHD, PDB entry 2v87): 25.1 µM (active)

C[C@H](N)C(=O)N[C@@H](CCCN=C(N)N)C(=O)N[C@H](C(=O)N[C@@H](CCCC[N+](C)(C)C)C(=O)N[C@@H](CCC(N)=O)C(=O)N[C@H](C(=O)N[C@@H](C)C(=O)N[C@@H](CCCNC(N)=[N+](C)C)C(=O)N[C@@H](CCCCN)C(=O)O)[C@@H](C)O)[C@@H](C)O
Kd (protein: human Spindlin1, PDB entry 4mzf): 0.045 µM (active)

C[C@H](N)C(=O)N[C@@H](CCCN=C(N)N)C(=O)N[C@H](C(=O)N[C@@H](CCCC[N+](C)(C)C)C(=O)N[C@@H](CCC(N)=O)C(=O)N[C@H](C(=O)N[C@@H](C)C(=O)O)[C@@H](C)O)[C@@H](C)O (H-ART[Lys(Me3)]QTA-OH)
Kd (protein: human Spindlin1, PDB entry 4mzh): 0.066 µM (active)

C[C@H](N)C(=O)N[C@@H](CCCNC(N)N)C(=O)N[C@@H](CCCC[N+](C)(C)C)C(=O)N[C@@H](CO)C(=O)N[C@@H](C)C(=O)NCC(=O)N[C@@H](C)C(=O)N[C@@H](C)C=O (H-A[Orn(CH(NH2)2)][Lys(Me3)]SAGAA-aldehyde)
Kd (protein: Polycomb protein EED residues 77-441, PDB entry 3iiy): 16 µM (active)

C[C@H](N)C(=O)N[C@@H](CCCNC(N)N)C(=O)N[C@H](C(=O)N[C@@H](CCCC[N+](C)(C)C)C(=O)N[C@@H](CCC(N)=O)C(=O)N[C@H](C(=O)O)[C@@H](C)O)[C@@H](C)O (H-A[Orn(CH(NH2)2)]T[Lys(Me3)]QT-OH)
Kd (protein: bromodomain PHD finger transcription factor, PDB entry 2f6j): 2.7 µM (active)

C[C@H](N)C(=O)N[C@@H](CCCNC(N)N)C(=O)N[C@H](C(=O)N[C@@H](CCCC[N+](C)(C)C)C(=O)N[C@@H](CCC(N)=O)C(=O)N[C@H](C(=O)N[C@@H](C)C(=O)O)[C@@H](C)O)[C@@H](C)O (H-A[Orn(CH(NH2)2)]T[Lys(Me3)]QTA-OH)
Kd (protein: Histone-lysine N-methyltransferase MLL5, PDB entry 4l58): 21 µM (active)
Kd (protein: Inhibitor of growth protein 5, PDB entry 3c6w): 2.4 µM (active)
Kd (protein: Jumonji domain-containing protein 2A, PDB entry 2gfa): 10.4 µM (active)

C[C@H](N)C(=O)N[C@@H](CCCNC(N)N)C(=O)N[C@@H](CCCC[N+](C)(C)C)C(=O)N[C@@H](CO)C(=O)N[C@@H](C)C(=O)O (H-A[Orn(CH(NH2)2)][Lys(Me3)]SA-OH)
Kd (protein: Polycomb protein EED residues 77-441, PDB entry 3iiw): 36.4 µM (active)

CN(C)S(=O)(=O)c1ccsc1
Kd (protein: Pantothenate synthetase (T2A, E77G mutation), PDB entry 4efk): 3200 µM (active)
Kd (protein: Pantothenate synthetase (T2A, E77G mutation), PDB entry 4g5y): 1700 µM (active)

CC1(C)NC(N)NC(N)N1c1ccc(Cl)cc1 (configuration not stated)
Kd (protein: Dihydrofolate reductase, PDB entry 4kne): 1.26 µM (active)

CC(=O)NCCCCNc1ncnc2c1ncn2[C@@H]1O[C@H](CN(CCCNC(=O)Nc2ccc(C(C)(C)C)cc2)C(C)C)[C@@H](O)[C@H]1O
Kd (protein: Histone-lysine N-methyltransferase, H3 lysine-79 specific DOT1L, PDB entry 4wvl): 0.131 µM (active)

CCCCC/C=C\C\C=C/C=C/C=C/C[C@@H](O)CCCC(=O)O
Kd (protein: Tablysin 15, PDB entry 3u3u): 0.133 µM (active)

CC[C@H](N)C(=O)N[C@H](C(=O)N[C@@H](Cc1ccccc1)C(=O)N[C@@H](CO)C(=O)N[C@@H](CC(=O)O)C(=O)N[C@@H](CC(C)C)C(=O)N[C@@H](Cc1c[nH]c2ccccc12)C(=O)N[C@@H](CCCCN)C(=O)N[C@@H](CC(C)C)C(=O)N[C@@H](CC(C)C)C(=O)N1CCC[C@H]1C(=O)O)[C@@H](C)O (H-[Abu]TFSDLWKLLP-OH)
Kd (protein: native Mdm4 protein, PDB entry 2z5s): 2.2 µM (active)

CC(C)C[C@H](NC(=O)[C@H](CC(=O)O)NC(=O)[C@H](CO)NC(=O)[C@H](Cc1ccccc1)NC(=O)[C@@H](NC(=O)[C@@H](N)CCC(=O)O)[C@@H](C)O)C(=O)N[C@@H](Cc1c[nH]c2ccccc12)C(=O)N[C@@H](CCCCN)C(=O)N[C@@H](CC(C)C)C(=O)N[C@@H](CC(C)C)C(=O)N1CCC[C@H]1C(=O)O
Kd (protein: E3 ubiquitin-protein ligase Mdm2 (E69A, K70A mutation), PDB entry 4hfz): 1.9 µM (active)
Kd (protein: human-mimic Mdm4 protein, PDB entry 2z5t): 2.4 µM (active)

C[C@H](N)C(=O)N[C@@H](CO)C(=O)N[C@@H](CCCN=C(N)N)C(=O)N[C@@H](Cc1c[nH]c2ccccc12)C(=O)N[C@@H](CC(=O)O)C(=O)N[C@@H](CCC(=O)O)C(=O)N[C@H](C(=O)N1CCC[C@H]1C(=O)O)[C@@H](C)O (H-ASRWDETP-OH)
Kd (protein: RNA-binding protein 39 CAPER-alpha, PDB entry 4oz1): 2.4 µM (active)

C[C@H](NC(=O)[C@H](CCCNC(N)N)NC(=O)[C@@H](N)CCCCN)C(=O)N[C@@H](CO)C(=O)N[C@@H](CCCNC(N)N)C(=O)N[C@@H](Cc1c[nH]c2ccccc12)C(=O)N[C@@H](CC(=O)O)C(=O)N[C@@H](CCC(=O)O)C(=O)N[C@H](C(=O)N1CCC[C@H]1C(=O)O)[C@@H](C)O (H-K[Orn(CH(NH2)2)]AS[Orn(CH(NH2)2)]WDETP-OH)
Kd (protein: Splicing factor 45(SPF45-UHM), PDB entry 2peh): 1.1 µM (active)

CC[C@H](C)[C@H](NC(=O)[C@H](CCC(=O)O)NC(=O)[C@H](CO)NC(=O)[C@@H](N)CCCNC(N)N)C(=O)N[C@H](C(=O)N[C@@H](CO)C(=O)N[C@H](C(=O)N[C@@H](C)C(=O)N1CC=C[C@H]1C(=O)N[C@@H](CO)C(=O)N[C@@H](CO)C(=O)N[C@@H](Cc1c[nH]c2ccccc12)C(=O)N[C@H](C(=O)N[C@H](C(=O)N1CCC[C@H]1C(=O)NCC(=O)N1CCC[C@H]1C(=O)O)C(C)C)C(C)C)[C@@H](C)O)[C@@H](C)CC (H-[Orn(CH(NH2)2)]SEIISTA[ΔPro]SSWVVPGP-OH)
Kd (protein: B-cell lymphoma 6 protein, PDB entry 3bim): 1.32 µM (active)

CCC[C@H](NC(=O)[C@H](Cc1c[nH]c2ccccc12)NC(=O)[C@H](CC(C)C)NC(=O)[C@H](CC(=O)O)NC(=O)[C@H](CO)NC(=O)[C@H](Cc1ccccc1)NC(=O)[C@@H](NC(=O)C(N)CCC(=O)O)[C@@H](C)O)C(=O)N[C@@H](CC(C)C)C(=O)N[C@@H](CC(C)C)C(=O)N1CCC[C@H]1C(=O)N[C@@H](CCC(=O)O)C(=O)O (some centres not stated) (H-[ξE]TFSDLW[Nva]LLPE-OH)
Kd (protein: Mdm4 protein, PDB entry 3dab): 0.21 µM (active)
